Compound activity from PubChem BioAssay.
GDH-TPI counter-1: inhibits GDH-TPI coupling enzymes, artifact for Mtb FBA screen. inhibition, % at 4.8 µM. AID 588335. 1.2% of 360,000 active. GDH-TPI coupled enzyme counterscreen, NADH absorbance; in the data active means inhibition above about 30%;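 further: 0% = DMSO wells and 100% = wells lacking the enzyme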
Yp Topo-I inh: blocks Yersinia pestis topoisomerase I activity; Y. pestis Topo-I cleavage product accumulation, plate reader; 0.064% of 360,000 active; AID 504884; activity, % at 10 µM; in the data active means activity above about 50%, passing the limit was not always enough
PrPC surface inh: cell surface PrPC inhibition, primary TR-FRET screen. P04156. TR-FRET read-out. inhibition, % at 13.8 µM. 0.43% of 370,000 active. AID 720596; in the data active means inhibition above about 24%; further: 0% = median of the test wells and 100% = reference compound wells
Mtb FBA inh: inhibits M. tuberculosis FBA enzyme; inhibition, % at 1 µM; purified M. tuberculosis FBA, fluorescence read-out; P9WQA3; AID 588726; 2.3% of 360,000 active;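 further: 0% = vehicle and 100% = reference inhibitor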
Target sequence (P9WQA3 whole entry, looked up): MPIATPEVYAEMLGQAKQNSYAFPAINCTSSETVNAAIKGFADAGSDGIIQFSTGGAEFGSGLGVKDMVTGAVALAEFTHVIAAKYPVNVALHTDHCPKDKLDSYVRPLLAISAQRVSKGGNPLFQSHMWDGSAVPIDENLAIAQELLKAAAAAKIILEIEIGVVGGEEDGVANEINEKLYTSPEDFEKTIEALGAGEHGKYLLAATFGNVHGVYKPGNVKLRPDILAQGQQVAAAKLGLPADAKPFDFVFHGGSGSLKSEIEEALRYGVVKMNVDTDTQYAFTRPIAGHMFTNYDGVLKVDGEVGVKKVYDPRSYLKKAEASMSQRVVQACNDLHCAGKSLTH
Mtb hypoxia rep: Mtb hypoxia fluorescent reporter inhibition; M. tuberculosis hypoxia-regulated fluorescent reporter, fluorescence; fluorescence inhibition, % (concentration not given with the values); 0.1% of 300,000 active; in the data active means fluorescence inhibition mostly above about 23%, no sharp cut-off; inactive means mostly below about 17%
PrP 5UTR inh: inhibition of PrP 5' UTR reporter expression. cell-based PrP 5' UTR mRNA reporter, plate reader. inhibition, % (concentration not given with the values). 0.35% of 340,000 active. AID 488862; in the data active means inhibition above about 52%; further: 0 = median of the neutral control wells
Mtb FBA inh conf: Mtb FBA inhibition, confirmed; shares compounds with Mtb FBA inh; purified M. tuberculosis FBA, fluorescence read-out; inhibition, % at 1 µM; 78% of 5,600 active; AID 651616;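 further: 0% = vehicle wells and 100% = reference inhibitor wells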
GDH-TPI counter-2: inhibits GDH-TPI coupling enzymes, flagging Mtb FBA hits | 81% of 5,600 active | inhibition, % at 1 µM | GDH-TPI coupled enzyme counterscreen, fluorescence | shares compounds with Mtb FBA inh; in the data active means inhibition above about 10%
* hit, by the source's call; x = no result given; + = active, no number. Shown are actives, neighbours in structure and some others; about 3.8% of the full set was active somewhere. Unless noted, no stated cut-off is given here; in the data, active means inhibition above about 27%; inactive means the rest.

SMILES | GDH-TPI counter-1 | Yp Topo-I inh | PrPC surface inh | Mtb FBA inh | Mtb hypoxia rep | PrP 5UTR inh | Mtb FBA inh conf | GDH-TPI counter-2
Cc1ncc(CO)c(C=NNC(=O)c2ccoc2C)c1O | x | x | x | x | -5 | x | x | x
COc1ccc(-c2cc3nc(NCCCN(C)C)n(C)c(=O)c3s2)cc1OC | 20 | -3 | -22 | 47* | x | x | 129* | 86*
Nc1c(C(=O)NCCN2CCOCC2)c2nc3ccccc3nc2n1Cc1ccco1 | 19 | 19 | -20 | 86* | -12 | -15 | 98* | 96*
CC=CC1=CC(=O)CC(c2ccc3c(c2)OCO3)C1 (stereo unspecified) | x | x | x | x | 9 | x | x | x
Cc1cc(C)c(C#N)c(N2CCSCC2)n1 | 6 | 12 | 4 | 11 | x | -5 | x | x
CC(C)=CCOc1ccc2c(C)c(CCC(=O)N3C[C@H]4C[C@@H](C3)c3cccc(=O)n3C4)c(=O)oc2c1C | 10 | 25 | -3 | 82* | x | x | 102* | 92*
Cc1ccc(S(=O)(=O)NN2C(=O)c3ccccc3NC2c2ccccc2F)cc1 (stereo unspecified) | 4 | 3 | -4 | 5 | 2 | -1 | x | x
Cc1ccn2c(=O)c(C(=O)O)cnc2c1 | 34* | 3 | 1 | 92* | 9 | -8 | 92* | 83*
Cc1ccc2ccc(C#N)cc2c1O | 18 | -4 | -6 | 36* | x | x | + | +
c1ccc2c(c1)[nH]c1cnccc12 | 17 | -7 | 8 | 37* | -4 | -3 | 32* | 41*
N#CC1(C#N)C(c2ccccc2)OC23CCCCCC2C1(C#N)C(=N)O3 (stereo unspecified) | 2 | -2 | -1 | 41* | -8 | -10 | 40* | 34*
COC(CNC(=O)c1cnn2c(C)c(Cc3ccccc3)c(C)nc12)OC | 10 | 15 | 4 | 78* | 0 | -5 | 2 | -4
COc1ccc(-c2cc(C(=O)NCc3ccco3)c3ccccc3n2)cc1 | 19 | 0 | -6 | 28* | 10 | 4 | x | +
O=C(ON=C(c1ccccc1)c1ccccn1)c1ccc(Cl)c(Cl)c1 | x | x | x | x | 4 | x | x | x
N=c1c(C(=O)NC2CCCCC2)cc2c(=O)n3ccccc3nc2n1Cc1cccnc1 | 9 | 4 | -21 | 107* | -8 | -4 | + | +
Cc1[nH]c(=O)[nH]c(=O)c1C=NNC(=O)CCc1ccc(OC(C)C)cc1 | x | x | x | x | 4 | x | x | x
O=C(O)COc1c(-c2ccco2)oc2ccccc2c1=O | 25 | -3 | 2 | 46* | 5 | 1 | + | +
NC(=O)c1c(NC(=O)C(=O)N2CCOCC2)sc2c1CCC2 | 20 | 3 | 6 | 33* | 1 | -8 | 117* | 89*
Cc1cc(=O)oc2cc(NC(=O)COc3ccccc3[N+](=O)[O-])ccc12 | 7 | -4 | -10 | 18 | -1 | -29 | x | x
COc1cc2ccc(=O)oc2c2ccoc12 | 18 | 12 | 0 | 35* | -1 | -10 | + | 155*
N#Cc1nc(-c2ccc(F)cc2)oc1NCCN1CCOCC1 | 16 | -4 | -4 | 46* | 10 | 2 | 81* | 62*
CCCc1cc(=O)oc2cc(C)cc(OC(C)C(=O)NCC3CCC(C(=O)O)CC3)c12 (stereo unspecified) | -5 | 5 | -8 | 69* | x | -1 | 70* | 46*
CCc1c(C)nc2cc(-c3ccc(OC)cc3)[nH]n2c1=O | 11 | -3 | 5 | 35* | 8 | -44 | + | +
CCOc1ccc2oc(-c3ccccc3)c(C(=O)N3CCN(C)CC3)c2c1 | 21 | 27 | 4 | 71* | 3 | -24 | 92* | 58*
Cc1cccc(S(=O)(=O)c2c(N)n(-c3ccccc3)c3nc4ccccc4nc23)c1 | 16 | -5 | 5 | 74* | 3 | -11 | 63* | 50*
SMILES | GDH-TPI counter-1 | Yp Topo-I inh | PrPC surface inh | Mtb FBA inh | Mtb hypoxia rep | PrP 5UTR inh | Mtb FBA inh conf | GDH-TPI counter-2
CN(C(=O)C=Cc1ccco1)c1ccccc1 | 9 | 1 | -4 | -3 | 12 | -12 | x | x
COc1ccc(NC(=O)C(C)(C)Oc2ccc(Cl)cc2)cn1 | 1 | -3 | -6 | -1 | 10 | -8 | x | x
CC(=O)Nc1cc(-c2ccccc2Cl)cn2c(-c3ccc(S(C)(=O)=O)cc3)cnc12 | 12 | 3 | -4 | 42* | x | x | + | 183*
O=c1oc(CCCO)cc2ccc(C#Cc3ccsc3)cc12 | 1 | 40 | 4 | 57* | 1 | -37 | 87* | 73*
CN(C)c1ccc(C=NNC(=O)CNC(=O)/C=C/c2ccco2)cc1 | x | x | x | x | 7 | x | x | x
COc1ccc2oc(-c3ccncc3)cc(=O)c2c1 | 5 | 2 | -6 | 30* | 18 | -87 | + | +
OCCNc1cnc2ccccc2n1 | 11 | 11 | -1 | 27 | -13 | -23 | x | x
NC(=NCc1ccccc1)NC(=O)c1nc(Cl)c(N)nc1N | 15 | 1 | -15 | 37* | -1 | -5 | 32* | 37*
O=C(NC(Cc1ccccc1)C(=O)OCc1ccccc1)c1nc[nH]c1C(=O)N1CCN(c2ccccc2)CC1 (stereo unspecified) | x | x | x | x | -5 | x | x | x
CCCNC(=O)C(=O)NCC1CCCN1CC (stereo unspecified) | -3 | 14 | -1 | 29* | 11 | -27 | 18 | 13*
NCCCCC1CNC(=S)N1CCc1cccc(F)c1 (stereo unspecified) | x | x | x | x | 22 | x | x | x
CCOC(=O)C1=C(O)C(=O)N(c2ccc(S(N)(=O)=O)cc2)C1c1ccc(Cl)cc1 (stereo unspecified) | 7 | 2 | -3 | 5 | 14 | -15 | x | x
COC(=O)[C@]1(Cc2ccccc2)NC(c2ccc(-c3ccc4c(c3)OCO4)cc2)C2C(=O)N(C)C(=O)C21 (stereo partly specified) | x | x | x | x | -1 | x | x | x
Cc1ccc(-n2ncc3c(N4CCCC4)ncnc32)c(C)c1 | 9 | 8 | -6 | 2 | 5 | -32 | x | x
O=C(NN=Cc1ccc(F)cc1)c1ccc(Cn2cc(Br)c([N+](=O)[O-])n2)o1 | x | x | x | x | 4 | x | x | x
CC1CN(C(C)CO)C(=O)Cc2cc(NC(=O)CCC(F)(F)F)ccc2OC1CN(C)C(=O)Nc1ccccc1 (stereo unspecified) | x | x | x | x | 4 | x | x | x
